Source: PubChem BioAssay
Calls of active or inactive are those of the source.

What was measured:
[1] = tested on: PRMT1 (protein arginine N-methyltransferase 1); experiment: PRMT1 binders on small-molecule microarrays, primary screen, biochemical, small-molecule microarray, 635 nm fluorescence (AID 1088); conditions: small-molecule microarray binding, higher = more signal;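 note: binding of Prmt1 protein to compounds spotted on small-molecule microarray slides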
[2] = yeast growth modulation, basal conditions, primary screen, YJM789 clinical isolate, OD600, 24 h (AID 1089);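 note: growth of clinical yeast isolate S. cerevisiae YJM 789 seeded 1000 cells per well; test concentration not given here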; conditions: S. cerevisiae YJM789 growth, higher = more signal, called active from +8 up or from −8 down
[3] = fission yeast growth modulation, primary screen, strain 972, OD600, 24 h, no modulator (AID 1090);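 note: basal condition with compound alone and no growth modifier present; test concentration not given here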; conditions: S. pombe 972 growth, higher = more signal, called active from +8 up or from −8 down
[4] = S. cerevisiae growth modulation with rapamycin, primary screen, strain BY4716, OD600, 96 h (AID 1091); conditions: higher = more signal, called active from +8 up or from −8 down; note: test concentration not given here
[5] = target: Torsin-1A-interacting protein 2 (Homo sapiens) (UniProt Q8NFQ8); experiment: LULL1 binders on small-molecule microarray, primary screen, cell lysate, human LULL1 lysate, 635/667 nm fluorescence (AID 1092); conditions: hLULL1 lysate binding, 635 nm fluorescence, higher = more signal;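 note: probe is lysate of COS7 cells overexpressing human LULL1; score merges per-feature 667 nm fluorescence with signal-to-noise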
Torsin-1A-interacting protein 2 (Homo sapiens), sequence (Q8NFQ8 whole entry, looked up): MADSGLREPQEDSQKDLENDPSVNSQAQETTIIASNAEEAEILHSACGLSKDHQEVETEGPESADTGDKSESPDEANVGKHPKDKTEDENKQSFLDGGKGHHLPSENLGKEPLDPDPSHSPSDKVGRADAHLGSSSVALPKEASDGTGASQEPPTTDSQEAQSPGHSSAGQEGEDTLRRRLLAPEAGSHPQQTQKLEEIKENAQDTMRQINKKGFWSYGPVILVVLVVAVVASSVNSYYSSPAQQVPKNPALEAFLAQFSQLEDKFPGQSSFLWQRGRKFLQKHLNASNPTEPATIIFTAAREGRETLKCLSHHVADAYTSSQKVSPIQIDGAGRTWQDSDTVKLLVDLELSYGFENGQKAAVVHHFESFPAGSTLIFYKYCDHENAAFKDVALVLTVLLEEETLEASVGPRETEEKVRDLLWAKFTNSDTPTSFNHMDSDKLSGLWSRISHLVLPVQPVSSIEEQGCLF

[6] = E. coli growth modulation, two-sided OD650, primary screen, E. coli filamentation project, strain DRC41, 24 h (AID 1093); conditions: OD650, 24 h, higher = more signal, called active from +8 up or from −8 down;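 note: MC1000 strain lacking acrAB efflux and sulA so SOS filamentation is blocked; test concentration not given here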
[7] = small-molecule microarray binders of probe aLefty2, primary screen, biochemical, biotinylated probe, 635/667 nm fluorescence (AID 1094); conditions: higher = more signal;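 note: score merges spot fluorescence near 667 nm with spot signal-to-noise ratio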
[8] = tested on: Noggin (protein binding on small-molecule microarray); experiment: Noggin binders on small-molecule microarray, primary screen, biochemical, 635/667 nm fluorescence (AID 1095); conditions: 635 nm fluorescence, higher = more signal;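 note: score merges 667 nm feature fluorescence with signal to noise over triplicate slides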
[9] = target: Neurogenic locus notch homolog protein 3 (Homo sapiens) (UniProt Q9UM47); experiment: NOTCH3 binders on small-molecule microarray, primary screen, biochemical, 635/667 nm fluorescence (AID 1096); conditions: NOTCH3 binding, 635 nm fluorescence, higher = more signal
Neurogenic locus notch homolog protein 3 (Homo sapiens), sequence (Q9UM47 whole entry, looked up): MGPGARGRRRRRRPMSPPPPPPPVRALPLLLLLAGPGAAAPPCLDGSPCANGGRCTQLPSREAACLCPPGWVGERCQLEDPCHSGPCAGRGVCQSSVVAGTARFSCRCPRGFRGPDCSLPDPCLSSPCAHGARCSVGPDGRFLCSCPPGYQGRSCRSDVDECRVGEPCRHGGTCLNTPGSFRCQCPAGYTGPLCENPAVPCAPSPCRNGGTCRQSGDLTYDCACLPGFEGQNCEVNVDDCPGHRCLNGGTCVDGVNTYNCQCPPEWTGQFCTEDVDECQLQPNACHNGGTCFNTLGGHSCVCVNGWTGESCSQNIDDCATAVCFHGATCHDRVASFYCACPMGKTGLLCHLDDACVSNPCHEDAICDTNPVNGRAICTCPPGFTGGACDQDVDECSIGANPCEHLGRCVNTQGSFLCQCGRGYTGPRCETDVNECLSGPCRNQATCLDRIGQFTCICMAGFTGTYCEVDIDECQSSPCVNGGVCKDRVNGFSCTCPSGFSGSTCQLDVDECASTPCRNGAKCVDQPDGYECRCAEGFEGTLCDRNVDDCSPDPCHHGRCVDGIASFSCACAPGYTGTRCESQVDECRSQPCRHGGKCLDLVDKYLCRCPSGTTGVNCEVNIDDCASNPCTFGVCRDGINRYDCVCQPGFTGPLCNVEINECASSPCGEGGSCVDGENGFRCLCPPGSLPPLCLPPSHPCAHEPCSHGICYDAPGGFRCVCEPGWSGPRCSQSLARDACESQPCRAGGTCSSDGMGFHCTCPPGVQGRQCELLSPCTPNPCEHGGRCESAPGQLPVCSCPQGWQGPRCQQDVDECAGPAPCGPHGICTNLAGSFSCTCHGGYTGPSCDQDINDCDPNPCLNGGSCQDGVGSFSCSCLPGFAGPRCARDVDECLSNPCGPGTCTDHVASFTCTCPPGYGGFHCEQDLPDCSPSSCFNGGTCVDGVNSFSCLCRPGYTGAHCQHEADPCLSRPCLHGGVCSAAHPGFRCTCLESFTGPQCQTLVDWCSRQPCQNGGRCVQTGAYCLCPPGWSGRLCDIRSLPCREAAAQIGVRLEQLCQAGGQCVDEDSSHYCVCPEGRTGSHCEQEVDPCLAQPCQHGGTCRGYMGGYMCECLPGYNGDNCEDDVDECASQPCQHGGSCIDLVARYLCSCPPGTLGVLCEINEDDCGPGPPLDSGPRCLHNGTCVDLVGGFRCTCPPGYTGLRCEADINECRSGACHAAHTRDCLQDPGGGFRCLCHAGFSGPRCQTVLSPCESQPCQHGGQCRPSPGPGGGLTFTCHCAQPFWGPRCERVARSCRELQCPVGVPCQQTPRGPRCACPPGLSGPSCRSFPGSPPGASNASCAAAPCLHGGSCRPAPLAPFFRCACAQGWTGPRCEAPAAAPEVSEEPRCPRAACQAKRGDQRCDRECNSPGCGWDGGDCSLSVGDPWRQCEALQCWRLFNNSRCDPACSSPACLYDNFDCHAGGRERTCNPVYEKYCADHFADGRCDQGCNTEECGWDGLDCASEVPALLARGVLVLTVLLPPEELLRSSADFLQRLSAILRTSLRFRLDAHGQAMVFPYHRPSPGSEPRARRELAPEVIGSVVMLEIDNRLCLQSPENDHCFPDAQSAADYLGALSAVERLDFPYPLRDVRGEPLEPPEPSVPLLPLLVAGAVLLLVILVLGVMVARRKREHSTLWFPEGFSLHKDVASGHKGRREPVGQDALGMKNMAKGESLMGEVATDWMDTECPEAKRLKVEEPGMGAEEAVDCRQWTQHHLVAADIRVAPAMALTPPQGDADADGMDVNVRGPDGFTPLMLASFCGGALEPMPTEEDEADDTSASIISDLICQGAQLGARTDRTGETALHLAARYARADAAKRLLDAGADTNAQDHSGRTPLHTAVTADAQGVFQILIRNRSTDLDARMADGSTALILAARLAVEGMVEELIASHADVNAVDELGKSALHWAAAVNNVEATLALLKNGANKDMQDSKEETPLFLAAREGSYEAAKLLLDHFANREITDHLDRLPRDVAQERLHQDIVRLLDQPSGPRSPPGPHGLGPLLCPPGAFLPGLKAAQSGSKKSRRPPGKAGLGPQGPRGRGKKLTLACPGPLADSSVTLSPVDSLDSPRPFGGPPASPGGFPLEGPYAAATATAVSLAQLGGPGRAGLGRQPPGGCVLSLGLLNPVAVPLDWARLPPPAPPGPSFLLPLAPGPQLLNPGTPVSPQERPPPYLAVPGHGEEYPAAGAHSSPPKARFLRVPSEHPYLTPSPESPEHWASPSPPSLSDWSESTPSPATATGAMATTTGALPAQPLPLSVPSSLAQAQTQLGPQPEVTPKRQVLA

[10] = small-molecule microarray binders of probe aEGFR, primary screen, biochemical, biotinylated probe, 635/667 nm fluorescence (AID 1097); conditions: higher = more signal;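 note: probe is a biotinylated anti-EGFR antibody binding compounds printed on slides; score combines fluorescence near 667 nm and signal to noise of each spot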
[11] = tested on: Plasmodium falciparum Sir2 (PF13_0152, Sir2A); experiment: pfSir2 binders on small-molecule microarrays, primary screen, biochemical, small-molecule microarray, 635 nm fluorescence (AID 1098); conditions: small-molecule microarray binding, fluorescence 635 nm; higher = more signal;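 note: score merges spot fluorescence intensity with its signal-to-noise ratio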
[12] = small-molecule microarray binders of probe aDKK1, primary screen, biochemical, biotinylated probe, 635/667 nm fluorescence (AID 1099); conditions: higher = more signal;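 note: score merges 667nm spot fluorescence with signal to noise across triplicate slides; reference of the scale not given here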
[13] = small-molecule microarray binders of probe aCHRDL2, primary screen, biochemical, biotinylated probe, 635/667 nm fluorescence (AID 1100); conditions: higher = more signal
[14] = splicing luciferase reporter signal modulators, primary screen, spliceosome inhibition project, cell-based, HEK293, splice +/- reporter (AID 1101); conditions: luminescence, 24 h, higher = more signal, called active from +8 up or from −8 down;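 note: HEK293 cells carrying a splicing-competent luciferase reporter gene; test concentration not given here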
[15] = target: Fibroblast growth factor 10 (Homo sapiens) (UniProt O15520); experiment: FGF10 binders on small-molecule microarrays, primary screen, biochemical, small-molecule microarray, 635 nm fluorescence (AID 1102); conditions: FGF10 binding, fluorescence 635 nm, higher = more signal
Fibroblast growth factor 10 (Homo sapiens), sequence (O15520 whole entry, looked up): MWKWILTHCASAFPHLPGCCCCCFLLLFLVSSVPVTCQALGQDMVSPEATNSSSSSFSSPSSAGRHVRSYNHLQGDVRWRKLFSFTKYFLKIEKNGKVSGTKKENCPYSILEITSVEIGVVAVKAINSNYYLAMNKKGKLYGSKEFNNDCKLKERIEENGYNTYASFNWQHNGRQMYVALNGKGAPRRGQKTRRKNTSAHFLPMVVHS

[16] = tested on: glycogen synthase kinase-3 (GSK3A per assay name; protocol says GSK3B); experiment: GSK3 binders on small-molecule microarrays, primary screen, biochemical, small-molecule microarray, 635 nm fluorescence, GSK3A (AID 1103); conditions: small-molecule microarray binding, fluorescence 635 nm; higher = more signal; note: the record names both GSK3A and GSK3B
[17] = target: Epidermal growth factor receptor (Homo sapiens) (UniProt P00533); experiment: EGFR binders on small-molecule microarrays, primary screen, biochemical, small-molecule microarray, 635 nm fluorescence (AID 1104); conditions: EGFR binding, higher = more signal;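 note: score merges 667 nm emission intensity with spot signal to noise over triplicate slides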
Epidermal growth factor receptor (Homo sapiens), sequence (P00533 whole entry, looked up): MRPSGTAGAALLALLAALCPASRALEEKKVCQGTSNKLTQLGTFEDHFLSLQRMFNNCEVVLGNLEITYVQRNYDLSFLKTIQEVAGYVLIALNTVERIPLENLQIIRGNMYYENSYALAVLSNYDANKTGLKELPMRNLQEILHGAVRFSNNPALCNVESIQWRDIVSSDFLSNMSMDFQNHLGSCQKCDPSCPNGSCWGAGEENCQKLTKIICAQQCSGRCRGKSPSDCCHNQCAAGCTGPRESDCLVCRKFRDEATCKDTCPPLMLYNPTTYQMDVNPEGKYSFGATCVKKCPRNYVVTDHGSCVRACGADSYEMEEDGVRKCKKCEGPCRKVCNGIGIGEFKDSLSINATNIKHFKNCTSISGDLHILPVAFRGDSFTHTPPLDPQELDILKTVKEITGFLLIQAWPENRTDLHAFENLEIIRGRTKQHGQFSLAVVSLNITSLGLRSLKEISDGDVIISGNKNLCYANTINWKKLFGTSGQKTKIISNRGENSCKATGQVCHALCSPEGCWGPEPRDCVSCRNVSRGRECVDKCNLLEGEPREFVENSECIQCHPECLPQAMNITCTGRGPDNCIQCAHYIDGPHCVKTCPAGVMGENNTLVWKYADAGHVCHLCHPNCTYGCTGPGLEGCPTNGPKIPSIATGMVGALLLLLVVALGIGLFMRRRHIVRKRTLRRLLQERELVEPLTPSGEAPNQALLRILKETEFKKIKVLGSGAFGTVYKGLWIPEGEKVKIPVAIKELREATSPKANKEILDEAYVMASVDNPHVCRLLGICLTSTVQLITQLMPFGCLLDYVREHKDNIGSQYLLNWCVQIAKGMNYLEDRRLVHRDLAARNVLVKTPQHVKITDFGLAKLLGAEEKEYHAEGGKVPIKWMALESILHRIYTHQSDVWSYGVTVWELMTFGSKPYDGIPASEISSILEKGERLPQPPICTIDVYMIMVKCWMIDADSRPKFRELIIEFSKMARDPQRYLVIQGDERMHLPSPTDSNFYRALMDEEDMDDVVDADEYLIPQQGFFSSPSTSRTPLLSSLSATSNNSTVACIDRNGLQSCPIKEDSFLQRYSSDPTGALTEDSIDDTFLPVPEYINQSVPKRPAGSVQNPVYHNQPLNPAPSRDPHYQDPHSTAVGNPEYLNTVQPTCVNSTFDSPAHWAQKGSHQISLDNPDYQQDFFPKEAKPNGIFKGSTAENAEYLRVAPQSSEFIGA

[18] = target: Follistatin-related protein 3 (Homo sapiens) (UniProt O95633); experiment: FSTL3 binders on small-molecule microarrays, primary screen, biochemical, small-molecule microarray, 635 nm fluorescence (AID 1105); conditions: FSTL3 binding, higher = more signal;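 note: score merges emission near 667 nm and signal to noise per printed spot across three slides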
Follistatin-related protein 3 (Homo sapiens), sequence (O95633 whole entry, looked up): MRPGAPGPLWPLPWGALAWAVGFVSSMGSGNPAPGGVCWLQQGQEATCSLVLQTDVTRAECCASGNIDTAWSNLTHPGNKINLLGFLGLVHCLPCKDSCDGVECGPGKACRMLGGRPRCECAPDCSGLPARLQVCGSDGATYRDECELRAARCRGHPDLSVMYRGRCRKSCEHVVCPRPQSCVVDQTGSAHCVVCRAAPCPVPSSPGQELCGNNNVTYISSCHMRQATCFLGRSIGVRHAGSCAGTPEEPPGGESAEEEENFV

[19] = target: Dickkopf-related protein 1 (Homo sapiens) (UniProt O94907); experiment: DKK1 binders on small-molecule microarrays, primary screen, biochemical, small-molecule microarray, 635 nm fluorescence scan (AID 1106); conditions: DKK1 binding, higher = more signal;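 note: score merges emission near 667 nm with signal to noise over three replicate slides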
Dickkopf-related protein 1 (Homo sapiens), sequence (O94907 whole entry, looked up): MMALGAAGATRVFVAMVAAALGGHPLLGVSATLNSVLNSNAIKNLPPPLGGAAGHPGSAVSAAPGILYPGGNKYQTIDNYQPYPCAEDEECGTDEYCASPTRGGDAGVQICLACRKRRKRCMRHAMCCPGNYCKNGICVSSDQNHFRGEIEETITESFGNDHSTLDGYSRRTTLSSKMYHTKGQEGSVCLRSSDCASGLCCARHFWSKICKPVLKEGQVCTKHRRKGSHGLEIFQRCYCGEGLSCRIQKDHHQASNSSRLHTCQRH

[20] = tested on: Inhibin beta A chain (activin A); experiment: INHBA (activin A) binders on microarrays, primary screen, biochemical, small-molecule microarray, 635 nm fluorescence scan (AID 1107); conditions: small-molecule microarray binding, higher = more signal;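 note: mouse activin A protein probed at 4.33 µg/mL on printed slides; score merges bound-protein fluorescence near 667 nm with spot signal-to-noise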

[N-]=[N+]=NCc1ccccc1[C@@H]1OC(c2ccc(OCCCO)cc2)=N[C@]1(CCS(=O)(=O)c1ccccc1)C(=O)O
composite z-score [1]: 0.627
z-score [2]: 0.302 (inactive)
z-score [3]: 0.76 (inactive)
z-score [4]: 0.248 (inactive)
composite z-score [5]: 3.31
z-score [6]: 0.177 (inactive)
composite z-score [7]: 0.17
composite z-score [8]: -0.823
composite z-score [9]: 0.123
composite z-score [10]: -0.0535
composite z-score [11]: 0.654
composite z-score [12]: 0.79
composite z-score [13]: 0.95
z-score [14]: -0.551 (inactive)
composite z-score [15]: 0.559
composite z-score [16]: -0.0623
composite z-score [17]: -0.231
composite z-score [18]: -0.337
composite z-score [19]: -0.713
composite z-score [20]: 1

CCOC(=O)C1=C[C@@H](C(C)C)N(S(=O)(=O)c2ccc(C)cc2)[C@H]1c1ccc(C(F)(F)F)cc1
composite z-score [1]: 1.35
z-score [2]: 1.43 (inactive)
z-score [3]: 1.5 (inactive)
z-score [4]: 2.08 (inactive)
composite z-score [5]: 3.17
z-score [6]: -0.961 (inactive)
composite z-score [7]: 0.127
composite z-score [8]: 0.745
composite z-score [9]: 1.05
composite z-score [10]: -0.0122
composite z-score [11]: 0.794
composite z-score [12]: 0.374
composite z-score [13]: 0.703
z-score [14]: 0.317 (inactive)
composite z-score [15]: 0.896
composite z-score [16]: 0.898
composite z-score [17]: 0.593
composite z-score [18]: 1.39
composite z-score [19]: 0.441
composite z-score [20]: 0.372

CCCCCN1CC=CC23O[C@@H]4/C=C\CCC(C)OC(=O)C4[C@H]2C(=O)N(C(CO)C(C)C)[C@@H]3C1=O (stereo not given in full)
composite z-score [1]: 0.0839
z-score [2]: -0.646 (inactive)
z-score [3]: -0.957 (inactive)
z-score [4]: -1.02 (inactive)
composite z-score [5]: 2.1
z-score [6]: 1.5 (inactive)
composite z-score [7]: -0.506
composite z-score [8]: -0.087
composite z-score [9]: 0.165
composite z-score [10]: -0.14
composite z-score [11]: 1.63
composite z-score [12]: -0.612
composite z-score [13]: -0.288
z-score [14]: 0.139 (inactive)
composite z-score [15]: 0.0694
composite z-score [16]: -0.169
composite z-score [17]: -0.538
composite z-score [18]: 0.0876
composite z-score [19]: -0.543
composite z-score [20]: 1.18

COC(=O)C/C=C/C[C@]1(O)C(=O)N(C)c2ccccc21
composite z-score [1]: 0.756
z-score [2]: -1.73 (inactive)
z-score [3]: -1.35 (inactive)
z-score [4]: -1.02 (inactive)
composite z-score [5]: 0.423
z-score [6]: 1.48 (inactive)
composite z-score [7]: -0.186
composite z-score [8]: 0.739
composite z-score [9]: 0.434
composite z-score [10]: -0.0805
composite z-score [11]: -0.262
composite z-score [12]: -0.299
composite z-score [13]: -0.802
z-score [14]: -1.38 (inactive)
composite z-score [15]: 0.791
composite z-score [16]: 0.605
composite z-score [17]: 0.784
composite z-score [18]: 0.616
composite z-score [19]: 0.949
composite z-score [20]: 0.587

O=C(O)[C@@H]1[C@@H]2C(=O)N(c3ccccc3)C(=O)[C@@H]2C[C@@H]1Sc1ccccc1
composite z-score [1]: -1.41
z-score [2]: 0.752 (inactive)
z-score [3]: 1.68 (inactive)
z-score [4]: 1.53 (inactive)
composite z-score [5]: 0.758
z-score [6]: -0.686 (inactive)
composite z-score [7]: 0.251
composite z-score [8]: -1.71
composite z-score [9]: -1.56
composite z-score [10]: 0.196
composite z-score [11]: 1.61
composite z-score [12]: 0.638
composite z-score [13]: 0.519
z-score [14]: 0.393 (inactive)
composite z-score [15]: -0.694
composite z-score [16]: -1.74
composite z-score [17]: -0.498
composite z-score [18]: -0.852
composite z-score [19]: -1.19
composite z-score [20]: 0.656

CCCCC[C@H]1OC[C@@]23C=C(Br)[C@@H](CC12)[C@@]1(CO1)C3=O (stereo not given in full)
composite z-score [1]: 0.915
z-score [2]: -1.01 (inactive)
z-score [3]: -6.44 (inactive)
z-score [4]: -0.76 (inactive)
composite z-score [5]: 0.24
z-score [6]: -0.971 (inactive)
composite z-score [7]: -0.231
composite z-score [8]: 0.483
composite z-score [9]: 0.0322
composite z-score [10]: -0.122
composite z-score [11]: -0.501
composite z-score [12]: -0.323
composite z-score [13]: -0.515
z-score [14]: 0.424 (inactive)
composite z-score [15]: 0.106
composite z-score [16]: -0.0067
composite z-score [17]: 0.0985
composite z-score [18]: -0.0915
composite z-score [19]: 0.103
composite z-score [20]: 0.0936

O=C1OCCC=C[C@H]2OC34C=CCN(Cn5nnc6ccccc65)C(=O)[C@H]3N(CCCO)C(=O)[C@@H]4C12 (stereo not given in full)
composite z-score [1]: -1.72
z-score [2]: 0.0799 (inactive)
z-score [3]: -0.973 (inactive)
z-score [4]: -0.342 (inactive)
composite z-score [5]: -1.7
z-score [6]: 1.81 (inactive)
composite z-score [7]: -0.209
composite z-score [8]: -0.677
composite z-score [9]: -0.99
composite z-score [10]: -0.264
composite z-score [11]: -0.783
composite z-score [12]: -0.264
composite z-score [13]: 0.0963
z-score [14]: -1.05 (inactive)
composite z-score [15]: -0.583
composite z-score [16]: -0.789
composite z-score [17]: -0.72
composite z-score [18]: -1.46
composite z-score [19]: -0.454
composite z-score [20]: 0.148

C=CCNC(=O)[C@@H]1[C@H]2C(=O)O[C@H](c3ccccc3)[C@H](c3ccccc3)N2[C@H](c2ccccc2OCCO)[C@@]12C(=O)Nc1ccc(C#CCC(C(=O)OC)C(=O)OC)cc12
composite z-score [1]: 1.45
z-score [2]: 1.13 (inactive)
z-score [3]: 1.19 (inactive)
z-score [4]: 3.72 (inactive)
composite z-score [5]: 1.77
z-score [6]: -0.736 (inactive)
composite z-score [7]: -0.366
composite z-score [8]: 0.0639
composite z-score [9]: 1.07
composite z-score [10]: -0.24
composite z-score [11]: 1.66
composite z-score [12]: -0.319
composite z-score [13]: -0.604
z-score [14]: -3.31 (inactive)
composite z-score [15]: 0.395
composite z-score [16]: 1.03
composite z-score [17]: -0.114
composite z-score [18]: 0.276
composite z-score [19]: 0.0965
composite z-score [20]: 0.482

COC(=O)[C@@]1(Cc2ccc(OC)cc2)[C@H]2c3cc(C(=O)N4CCCC4)n(CCc4c[nH]c5ccc(OC)cc45)c3C[C@H]2CN1C(=O)c1ccccc1
composite z-score [1]: 0.0079
z-score [2]: 0.425 (inactive)
z-score [3]: 1.84 (inactive)
z-score [4]: 4.15 (inactive)
composite z-score [5]: 3.03
z-score [6]: -0.669 (inactive)
composite z-score [7]: 0.722
composite z-score [8]: -0.0307
composite z-score [9]: 1.02
composite z-score [10]: 0.318
composite z-score [11]: 0.789
composite z-score [12]: 1.5
composite z-score [13]: 1.55
z-score [14]: -1.21 (inactive)
composite z-score [15]: 0.591
composite z-score [16]: 1.14
composite z-score [17]: -0.0086
composite z-score [18]: 1.19
composite z-score [19]: -0.299
composite z-score [20]: 0.877
